Experimental findings from ChEMBL document CHEMBL1961873, “Compounds: GSK PKIS; Assays: Nanosyn kinase panel” (2012) are described below.

The target in assay [1] is Mitogen-activated protein kinase kinase kinase kinase 4 (Homo sapiens) (UniProt O95819). The conditions noted are these: at 1 µM.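 Further: reported figure is an averaged inhibition value.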
Assay [2] concerns the target Dual specificity mitogen-activated protein kinase kinase 1 (Homo sapiens) (UniProt Q02750). The conditions noted are these: at 0.1 µM.
The target is the same in assay [3]. Conditions: at 1 µM.
Assay [4] has as its target Misshapen-like kinase 1 (Homo sapiens) (UniProt Q8N4C8). The conditions noted are these: at 0.1 µM.
Assay [5] has the same target. The conditions noted are these: at 1 µM.
Assay [6] has as its target T1, Serine/threonine-protein kinase 4 (Homo sapiens) (UniProt Q13043).
T1 sequence (whole entry): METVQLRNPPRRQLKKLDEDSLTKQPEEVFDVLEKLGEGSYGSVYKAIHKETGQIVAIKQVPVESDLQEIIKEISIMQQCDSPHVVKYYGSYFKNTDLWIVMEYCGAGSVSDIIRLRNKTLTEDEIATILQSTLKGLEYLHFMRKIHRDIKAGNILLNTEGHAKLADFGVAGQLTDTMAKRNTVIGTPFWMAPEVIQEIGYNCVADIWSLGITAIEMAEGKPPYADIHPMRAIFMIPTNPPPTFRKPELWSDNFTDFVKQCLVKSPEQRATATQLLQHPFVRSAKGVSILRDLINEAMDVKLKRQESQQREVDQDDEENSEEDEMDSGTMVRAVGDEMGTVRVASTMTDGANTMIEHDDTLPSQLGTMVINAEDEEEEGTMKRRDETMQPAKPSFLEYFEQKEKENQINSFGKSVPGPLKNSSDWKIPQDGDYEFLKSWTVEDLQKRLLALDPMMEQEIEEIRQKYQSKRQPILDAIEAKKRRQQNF
The conditions noted are these: at 0.1 µM.

Assay [7] has as its target T1, Serine/threonine-protein kinase 4 (Homo sapiens). The conditions noted are these: at 1 µM.
The target in assay [8] is T2, Serine/threonine-protein kinase 3 (Homo sapiens) (UniProt Q13188).
T2 sequence (whole entry): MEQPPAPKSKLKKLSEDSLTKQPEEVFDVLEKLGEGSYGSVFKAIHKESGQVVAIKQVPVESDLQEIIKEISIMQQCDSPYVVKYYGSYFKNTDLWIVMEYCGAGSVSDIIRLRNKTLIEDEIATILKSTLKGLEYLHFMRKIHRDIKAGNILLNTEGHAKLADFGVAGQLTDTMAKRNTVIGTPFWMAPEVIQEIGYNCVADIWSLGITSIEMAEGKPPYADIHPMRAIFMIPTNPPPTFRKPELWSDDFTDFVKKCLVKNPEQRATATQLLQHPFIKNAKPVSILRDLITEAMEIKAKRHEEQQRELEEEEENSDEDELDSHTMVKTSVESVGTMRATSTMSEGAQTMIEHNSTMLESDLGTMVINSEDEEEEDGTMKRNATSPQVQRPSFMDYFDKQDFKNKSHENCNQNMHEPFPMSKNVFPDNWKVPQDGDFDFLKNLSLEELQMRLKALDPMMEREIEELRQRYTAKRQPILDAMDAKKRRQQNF
Conditions: at 0.1 µM.

In assay [9] the target is T2, Serine/threonine-protein kinase 3 (Homo sapiens). The conditions noted are these: at 1 µM.
For assay [10], the target named is Serine/threonine-protein kinase 26 (Homo sapiens) (UniProt Q9P289). The conditions noted are these: at 0.1 µM.
Assay [11] has the same target. Conditions: at 1 µM.
The target in assay [12] is Serine/threonine-protein kinase PAK 1 (Homo sapiens) (UniProt Q13153). Conditions: at 0.1 µM.
Assay [13] shares this target. The conditions noted are these: at 1 µM.
The target of assay [14] is Serine/threonine-protein kinase PAK 2 (Homo sapiens) (UniProt Q13177). The conditions noted are these: at 0.1 µM.
Assay [15] has the same target. Conditions: at 1 µM.
In assay [16] the target is Serine/threonine-protein kinase PAK 3 (Homo sapiens) (UniProt O75914). The conditions noted are these: at 0.1 µM.
Assay [17] shares this target. The conditions noted are these: at 1 µM.
For assay [18], the target named is Serine/threonine-protein kinase PAK 5 (Homo sapiens) (UniProt Q9P286). The conditions noted are these: at 0.1 µM.
Assay [19] shares this target. Conditions: at 1 µM.
Assay [20] addresses Serine/threonine-protein kinase PAK 6 (Homo sapiens) (UniProt Q9NQU5). The conditions noted are these: at 0.1 µM.

Sequence of Serine/threonine-protein kinase PAK 6 (Homo sapiens) (Q9NQU5 whole entry, looked up): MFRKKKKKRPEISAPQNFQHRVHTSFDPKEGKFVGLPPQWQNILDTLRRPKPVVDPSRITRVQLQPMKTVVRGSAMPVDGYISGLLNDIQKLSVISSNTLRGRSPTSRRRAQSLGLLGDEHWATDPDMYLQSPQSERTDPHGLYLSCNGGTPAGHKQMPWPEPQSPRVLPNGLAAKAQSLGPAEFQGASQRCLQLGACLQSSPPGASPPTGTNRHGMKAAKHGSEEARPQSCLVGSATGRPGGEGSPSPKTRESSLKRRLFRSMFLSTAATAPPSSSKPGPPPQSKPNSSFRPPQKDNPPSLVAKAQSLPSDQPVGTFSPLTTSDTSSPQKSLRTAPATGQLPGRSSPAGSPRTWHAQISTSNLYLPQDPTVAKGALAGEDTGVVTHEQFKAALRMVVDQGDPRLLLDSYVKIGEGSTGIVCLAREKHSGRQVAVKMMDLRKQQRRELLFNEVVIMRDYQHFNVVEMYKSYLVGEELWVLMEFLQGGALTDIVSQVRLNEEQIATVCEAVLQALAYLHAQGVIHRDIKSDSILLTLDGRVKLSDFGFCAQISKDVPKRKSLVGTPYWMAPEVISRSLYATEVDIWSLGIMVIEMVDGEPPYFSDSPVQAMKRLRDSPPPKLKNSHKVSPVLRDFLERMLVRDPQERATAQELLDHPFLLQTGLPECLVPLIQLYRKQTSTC
Sequence of Serine/threonine-protein kinase PAK 2 (Homo sapiens) (Q13177 whole entry): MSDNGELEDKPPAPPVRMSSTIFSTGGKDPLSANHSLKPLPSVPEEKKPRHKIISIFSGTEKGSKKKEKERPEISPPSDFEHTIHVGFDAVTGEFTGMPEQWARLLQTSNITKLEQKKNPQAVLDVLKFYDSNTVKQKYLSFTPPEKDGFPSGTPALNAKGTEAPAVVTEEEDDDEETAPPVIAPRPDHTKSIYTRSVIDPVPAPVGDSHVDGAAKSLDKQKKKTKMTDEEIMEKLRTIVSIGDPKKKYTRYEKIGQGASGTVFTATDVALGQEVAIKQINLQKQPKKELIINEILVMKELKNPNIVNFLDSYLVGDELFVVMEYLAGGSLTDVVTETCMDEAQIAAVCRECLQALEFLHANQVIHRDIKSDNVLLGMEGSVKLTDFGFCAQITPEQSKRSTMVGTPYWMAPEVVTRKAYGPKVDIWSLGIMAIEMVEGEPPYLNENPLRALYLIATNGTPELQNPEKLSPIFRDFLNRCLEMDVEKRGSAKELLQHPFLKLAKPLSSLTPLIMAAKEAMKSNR
Sequence of Misshapen-like kinase 1 (Homo sapiens) (Q8N4C8 whole entry, looked up): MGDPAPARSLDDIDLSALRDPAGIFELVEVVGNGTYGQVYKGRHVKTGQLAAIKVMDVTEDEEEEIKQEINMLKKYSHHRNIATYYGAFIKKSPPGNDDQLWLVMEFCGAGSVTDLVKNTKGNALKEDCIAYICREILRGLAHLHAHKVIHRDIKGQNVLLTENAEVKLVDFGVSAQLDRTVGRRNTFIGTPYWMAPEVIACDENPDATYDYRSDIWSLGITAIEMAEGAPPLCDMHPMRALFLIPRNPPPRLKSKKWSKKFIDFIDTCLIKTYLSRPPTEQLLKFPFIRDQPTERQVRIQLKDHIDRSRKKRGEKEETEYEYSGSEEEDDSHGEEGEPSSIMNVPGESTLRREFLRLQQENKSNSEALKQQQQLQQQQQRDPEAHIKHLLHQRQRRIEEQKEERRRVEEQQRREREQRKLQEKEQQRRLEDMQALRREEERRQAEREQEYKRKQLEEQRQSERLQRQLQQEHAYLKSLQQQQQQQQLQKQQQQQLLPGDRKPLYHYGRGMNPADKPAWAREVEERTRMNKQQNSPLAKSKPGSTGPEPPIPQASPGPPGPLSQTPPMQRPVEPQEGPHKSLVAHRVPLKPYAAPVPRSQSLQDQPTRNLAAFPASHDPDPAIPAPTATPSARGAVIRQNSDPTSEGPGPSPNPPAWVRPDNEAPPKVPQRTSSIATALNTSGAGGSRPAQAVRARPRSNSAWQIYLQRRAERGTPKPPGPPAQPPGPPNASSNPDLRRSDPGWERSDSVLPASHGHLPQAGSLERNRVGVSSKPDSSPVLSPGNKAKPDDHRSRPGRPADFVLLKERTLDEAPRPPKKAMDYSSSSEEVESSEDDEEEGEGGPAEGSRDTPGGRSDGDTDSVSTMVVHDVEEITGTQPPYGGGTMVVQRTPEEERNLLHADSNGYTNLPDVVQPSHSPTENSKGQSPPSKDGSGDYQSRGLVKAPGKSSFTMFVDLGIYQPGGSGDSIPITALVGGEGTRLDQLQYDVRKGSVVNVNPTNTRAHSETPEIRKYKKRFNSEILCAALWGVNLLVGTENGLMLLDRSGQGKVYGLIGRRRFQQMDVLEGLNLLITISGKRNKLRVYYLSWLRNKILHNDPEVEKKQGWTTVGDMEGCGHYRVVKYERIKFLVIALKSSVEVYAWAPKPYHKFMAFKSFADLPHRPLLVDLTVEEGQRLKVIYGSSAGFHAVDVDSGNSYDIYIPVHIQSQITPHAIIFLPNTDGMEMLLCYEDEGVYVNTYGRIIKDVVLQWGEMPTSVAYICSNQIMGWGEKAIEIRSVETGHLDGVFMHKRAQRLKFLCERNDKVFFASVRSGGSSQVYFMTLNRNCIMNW
Sequence of Mitogen-activated protein kinase kinase kinase kinase 4 (Homo sapiens) (O95819 2-1239 limits assumed): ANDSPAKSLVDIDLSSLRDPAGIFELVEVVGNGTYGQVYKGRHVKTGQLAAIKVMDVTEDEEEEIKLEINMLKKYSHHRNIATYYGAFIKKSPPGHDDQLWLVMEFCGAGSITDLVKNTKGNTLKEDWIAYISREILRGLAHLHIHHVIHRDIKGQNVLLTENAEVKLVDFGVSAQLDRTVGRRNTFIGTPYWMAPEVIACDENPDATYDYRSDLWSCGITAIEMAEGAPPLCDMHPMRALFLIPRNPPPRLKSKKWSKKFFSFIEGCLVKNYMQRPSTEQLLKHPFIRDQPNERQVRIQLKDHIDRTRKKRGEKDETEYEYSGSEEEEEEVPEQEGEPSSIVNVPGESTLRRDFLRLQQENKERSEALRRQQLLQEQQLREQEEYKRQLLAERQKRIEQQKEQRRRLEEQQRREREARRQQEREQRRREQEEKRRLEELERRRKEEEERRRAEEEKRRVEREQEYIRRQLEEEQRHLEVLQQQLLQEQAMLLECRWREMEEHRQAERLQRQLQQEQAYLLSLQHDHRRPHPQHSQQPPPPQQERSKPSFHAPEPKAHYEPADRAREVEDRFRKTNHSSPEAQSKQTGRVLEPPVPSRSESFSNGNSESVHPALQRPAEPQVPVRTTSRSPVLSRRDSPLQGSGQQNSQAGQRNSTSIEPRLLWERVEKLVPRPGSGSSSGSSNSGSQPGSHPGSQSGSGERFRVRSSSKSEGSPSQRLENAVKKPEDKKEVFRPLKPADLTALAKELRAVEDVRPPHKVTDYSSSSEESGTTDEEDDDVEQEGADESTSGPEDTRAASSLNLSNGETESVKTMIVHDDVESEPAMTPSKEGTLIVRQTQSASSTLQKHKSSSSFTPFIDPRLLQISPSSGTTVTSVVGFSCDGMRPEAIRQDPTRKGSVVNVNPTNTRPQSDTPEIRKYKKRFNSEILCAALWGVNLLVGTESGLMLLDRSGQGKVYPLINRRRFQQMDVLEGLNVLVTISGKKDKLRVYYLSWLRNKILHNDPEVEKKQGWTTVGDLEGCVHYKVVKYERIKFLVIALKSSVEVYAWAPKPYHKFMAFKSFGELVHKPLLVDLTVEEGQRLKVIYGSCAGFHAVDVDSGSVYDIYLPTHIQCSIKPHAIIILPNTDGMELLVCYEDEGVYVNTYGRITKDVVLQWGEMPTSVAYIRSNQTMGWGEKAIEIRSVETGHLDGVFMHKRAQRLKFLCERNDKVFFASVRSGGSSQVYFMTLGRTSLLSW
Sequence of Serine/threonine-protein kinase PAK 3 (Homo sapiens) (O75914 whole entry, looked up): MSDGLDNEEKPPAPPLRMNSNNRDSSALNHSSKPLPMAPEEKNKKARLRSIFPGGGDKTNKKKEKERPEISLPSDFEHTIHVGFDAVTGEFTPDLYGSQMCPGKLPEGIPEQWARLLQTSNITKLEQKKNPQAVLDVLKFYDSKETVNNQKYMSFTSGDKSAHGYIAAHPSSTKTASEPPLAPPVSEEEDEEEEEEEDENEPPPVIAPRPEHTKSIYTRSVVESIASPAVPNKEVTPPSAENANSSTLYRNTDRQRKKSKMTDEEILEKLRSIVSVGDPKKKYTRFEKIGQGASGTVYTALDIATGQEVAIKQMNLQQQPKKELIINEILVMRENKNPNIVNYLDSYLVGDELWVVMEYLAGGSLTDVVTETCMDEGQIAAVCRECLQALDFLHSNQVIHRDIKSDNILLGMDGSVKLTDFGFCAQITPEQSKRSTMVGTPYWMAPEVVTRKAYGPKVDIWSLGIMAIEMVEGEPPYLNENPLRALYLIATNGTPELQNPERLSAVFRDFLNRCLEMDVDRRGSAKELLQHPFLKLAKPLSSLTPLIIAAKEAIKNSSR
Sequence of Serine/threonine-protein kinase PAK 5 (Homo sapiens) (Q9P286 whole entry, looked up): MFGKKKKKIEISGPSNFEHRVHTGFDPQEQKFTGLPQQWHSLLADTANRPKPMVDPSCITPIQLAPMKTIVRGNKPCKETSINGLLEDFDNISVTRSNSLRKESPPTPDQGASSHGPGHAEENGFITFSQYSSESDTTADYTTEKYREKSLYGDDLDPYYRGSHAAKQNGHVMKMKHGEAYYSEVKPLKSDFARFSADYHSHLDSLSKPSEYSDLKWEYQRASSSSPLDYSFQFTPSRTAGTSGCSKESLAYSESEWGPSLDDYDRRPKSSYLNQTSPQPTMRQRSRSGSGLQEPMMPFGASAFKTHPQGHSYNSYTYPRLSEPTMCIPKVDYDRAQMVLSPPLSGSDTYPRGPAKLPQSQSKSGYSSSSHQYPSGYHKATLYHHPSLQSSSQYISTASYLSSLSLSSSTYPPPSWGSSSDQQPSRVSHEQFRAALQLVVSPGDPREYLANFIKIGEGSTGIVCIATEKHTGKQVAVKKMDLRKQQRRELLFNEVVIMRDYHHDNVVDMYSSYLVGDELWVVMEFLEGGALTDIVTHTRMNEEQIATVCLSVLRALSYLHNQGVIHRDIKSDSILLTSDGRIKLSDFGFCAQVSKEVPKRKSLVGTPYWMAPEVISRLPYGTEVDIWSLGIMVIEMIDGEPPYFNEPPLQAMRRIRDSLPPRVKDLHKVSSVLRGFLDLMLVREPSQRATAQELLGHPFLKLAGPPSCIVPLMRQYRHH

In the case of `NS(=O)(=O)c1ccc(Nc2ncc(-c3ccccc3)o2)cc1`, the inhibition in assay [1] turned out to be 58.6%; in [2] it was 2.3%; in assay [3], 2.12%; in assay [4], 8.89%; in [5] it was 41.9%; in assay [6] it was 6.4%. The inhibition in assay [7] was 10.2%; in assay [8] it was 7.3%; in assay [9] it was 8.38%; in assay [10] it was -1.93%; in [11], -2.5%; in assay [12], 4.04%. Moreover, the inhibition in [13] was 7.88%; in [14] it was 2.52%; in [15] it was 1.78%; in assay [16], 4.23%; in assay [17] it was 5.19%; in assay [18], 8.88%. The figures for the inhibition in [19] and in [20] were 9.45% and -1.35%, respectively.

For the compound `COc1cc2c(cc1Nc1nc(Nc3ccsc3C(N)=O)c3cc[nH]c3n1)N(C(=O)CN(C)C)CCC2(C)C`, the inhibition was 14.8% in assay [1]; 6.86% in assay [2]; 12.3% in assay [3]; 11.4% in [4]; 15.3% in assay [5]; 15.6% in assay [6]. For the same compound, the inhibition is 47.7% in assay [7]; 12.3% in assay [8]; 22.1% in assay [9]; 3.1% in [10]; 0.56% in [11]; 8.7% in assay [12]. Further, the inhibition is 7.09% in assay [13]; 2.44% in assay [14]; 3.48% in assay [15]; 5.68% in [16]; 5.85% in assay [17]; -2.38% in assay [18]. Further, the inhibition in [19] is -3.07%; in [20], -6.17%.

Turning to `Nc1nc(-c2cccc(Cl)c2)c(-c2ccc3ncccc3n2)s1`, the inhibition in assay [1] came out at 60.1%; in assay [2] it was 5.85%; in assay [3], 5.35%; in assay [4], 10.7%; in assay [5], 46.9%; in assay [6], 5.29%. The inhibition in assay [7] was 7.53%; in [8] it was 5.84%; in assay [9], 7.74%; in assay [10], -1.9%; in assay [11], -1.1%; in [12], 6.12%. The inhibition in assay [13] stood at 6.28%; in assay [14], 2.17%; in assay [15] it was 1.78%; in assay [16], 3.01%; in [17], 6.05%; in assay [18] it was 1.62%. The figures for the inhibition in assay [19] and in assay [20] were -3.64% and 3.19%, respectively.

`CCn1cc(-c2ccnc3[nH]ccc23)c(-c2cccc(NC(=O)Nc3ccc(OCc4ccccc4)cc3)c2)n1`: the inhibition in [1] came out at 27.8%; in [2] it was 0.08%; in assay [3], 1.59%; in assay [4], 3%; in assay [5], 30.9%; in [6] it was 1.36%. Moreover, the inhibition is 1.63% in assay [7]; 2.37% in [8]; 2.77% in assay [9]; 0.67% in assay [10]; -5.19% in assay [11]; 0.97% in [12]. Further, the inhibition is 0.73% in assay [13]; -0.8% in assay [14]; -0.35% in assay [15]; 1.3% in [16]; 1.28% in [17]; -1.74% in [18]. In addition, the values for the inhibition in assay [19] and in [20] were -3.66% and 5.15%, respectively.

For `Clc1ccc(-c2nn3ncccc3c2-c2ccnc(Nc3ccccc3)n2)cc1`, the inhibition was found to be 39.9% in [1]; 1.32% in assay [2]; 2.28% in assay [3]; 5.91% in assay [4]; 33% in assay [5]; 0.77% in assay [6]. Besides, the inhibition in assay [7] is 0.46%; in [8] it was -0.25%; in [9] it was -0.67%; in [10] it was 1.4%; in assay [11], 2.44%; in assay [12] it was 2.29%. Moreover, the inhibition is -0.81% in assay [13]; 1.12% in assay [14]; -0.15% in assay [15]; 0.58% in [16]; 0.87% in assay [17]; 7.85% in assay [18]. Besides, the inhibition in [19] was -0.84%; in assay [20], 7.89%.

Regarding `COc1cc(/C=N/Nc2ncnc3[nH]ncc23)ccc1O`, the inhibition in [1] is 38.5%; in [2], 3.54%; in assay [3], 3.75%; in [4] it was 6.75%; in assay [5], 25.1%; in assay [6], 6.37%. The inhibition in assay [7] is 19.5%; in assay [8] it was 5.9%; in [9] it was 15.1%; in assay [10] it was -1.06%; in assay [11], 5.4%; in assay [12], 1.82%. Further, the inhibition was found to be 6.64% in assay [13]; 2.22% in assay [14]; 1.35% in [15]; 4.08% in assay [16]; 4.44% in assay [17]; 10.5% in [18]. Also, the inhibition in assay [19] is 11.8%; in assay [20] it was -5.57%.

With `COc1ccc(CNC(=O)c2ccc(-c3cc(-c4nnc(C)o4)ccc3C)cc2)cc1`, the inhibition in assay [1] amounted to 16.3%; in assay [2] it was 3.35%; in assay [3], 0.16%; in [4] it was 3.36%; in assay [5] it was 12.7%; in assay [6] it was 7.99%. Moreover, the inhibition is 14.7% in [7]; 6.56% in [8]; 13.6% in assay [9]; 3.07% in [10]; 4.31% in assay [11]; 5.02% in [12]. The inhibition in assay [13] amounted to 5.86%; in assay [14] it was 0.61%; in assay [15], 0.95%; in [16] it was 1.81%; in assay [17], 3.19%; in [18], 8.37%. In addition, the inhibition was 8.19% in assay [19] and 5.26% in [20].

Regarding `c1ccc(-c2nc3n(c2-c2ccc4c(c2)OCO4)CCC3)nc1`, the inhibition in assay [1] turned out to be 6.59%; in assay [2] it was 1.98%; in assay [3], 1.68%; in assay [4], 3.49%; in assay [5], 6.24%; in assay [6], 0.85%. For the same compound, the inhibition was 1.63% in assay [7]; 1.29% in assay [8]; 1.9% in [9]; 0.34% in assay [10]; -1.91% in assay [11]; 3.44% in [12]. The inhibition in assay [13] was 6.33%; in assay [14], -0.09%; in [15], -0.63%; in [16] it was 1.57%; in assay [17] it was 2.08%; in assay [18], 3.16%. The inhibition in [19] was -0.63%; in [20], 4.69%.

With `COc1ccc(-c2cc3c(N)ncnc3o2)cc1`, the inhibition in assay [1] is 9.41%; in assay [2] it was -0.07%; in assay [3], 1.35%; in [4], 1.42%; in assay [5] it was 6.5%; in assay [6] it was -2%. Besides, the inhibition was -0.96% in [7]; -3.02% in [8]; -0.72% in [9]; 1.44% in [10]; 0.97% in [11]; -2.64% in [12]. Also, the inhibition in assay [13] was -0.27%; in [14], -2.02%; in assay [15] it was -0.84%; in assay [16], -1.87%; in [17] it was -1.01%; in assay [18] it was -1.3%. In addition, the inhibition in assay [19] is -1.65%; in [20], -8.16%.

Regarding `CN1CCC(n2cnc(-c3ccc(F)cc3)c2-c2ccnc(Nc3ccccc3)n2)CC1`, the inhibition in assay [1] worked out at 41.2%; in assay [2], 3.25%; in assay [3] it was 4.26%; in assay [4] it was 8.59%; in [5], 41.2%; in [6], 3.25%. Further, the inhibition in assay [7] turned out to be 6.2%; in assay [8], 1.1%; in assay [9], 3.6%; in assay [10] it was 0.76%; in [11], 5.17%; in [12], 1.24%. Further, the inhibition in assay [13] was 4.02%; in assay [14], 0.86%; in assay [15], -0.38%; in assay [16], 2.18%; in [17] it was 2.38%; in assay [18], -3.93%. Also, the figures for the inhibition in assay [19] and in [20] were 4.44% and -9.85%, respectively.

The term inhibition denotes the drop in the measured response relative to a control, in per cent.
